# Source: PubChem
# An excerpt weighted towards active compounds, which were near 9.2% of everything screened.
# FLuc counter: firefly luciferase modulation, counter-screen for miR-21 project; P08659; purified FLuc, Km substrates, luminescence inhibition; Potency, µM (highest dose often 57.5 µM), without a hit: at the top dose activity change, negative = inhibition, hits mostly inhibitors; 360,000 compounds, 6.9% hits; AID 588342;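 further: plate controls were vehicle for no effect and reference inhibitor for full effect; nearly all actives have a fitted effect of over 55% in size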
# Target sequence (P08659 whole entry, looked up): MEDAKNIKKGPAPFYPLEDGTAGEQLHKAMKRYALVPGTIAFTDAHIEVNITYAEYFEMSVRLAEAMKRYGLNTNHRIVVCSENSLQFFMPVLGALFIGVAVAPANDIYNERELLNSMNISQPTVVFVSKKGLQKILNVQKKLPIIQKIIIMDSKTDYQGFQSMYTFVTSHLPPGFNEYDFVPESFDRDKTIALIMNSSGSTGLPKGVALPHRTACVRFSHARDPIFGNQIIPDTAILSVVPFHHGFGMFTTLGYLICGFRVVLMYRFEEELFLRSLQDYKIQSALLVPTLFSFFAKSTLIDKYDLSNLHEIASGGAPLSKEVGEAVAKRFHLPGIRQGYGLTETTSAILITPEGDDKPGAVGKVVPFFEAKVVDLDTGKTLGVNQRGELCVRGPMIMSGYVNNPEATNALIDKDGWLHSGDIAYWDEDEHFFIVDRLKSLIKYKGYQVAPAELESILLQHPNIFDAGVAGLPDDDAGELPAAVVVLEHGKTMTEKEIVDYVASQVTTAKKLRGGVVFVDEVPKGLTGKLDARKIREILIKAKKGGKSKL
#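 Biochemical qHTS of compounds, final roughly 60 µM downward over six points, against 10 nM purified firefly luciferase using Km concentrations of substrates (10 uM D-luciferin, 10 uM ATP) in Tris acetate pH 7.5 buffer; luminescence output.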
# NPC1 prom act: activates the NPC1 promoter; 320,000 compounds, 2.4% hits; Potency, µM (highest dose often 9.22 µM), for the others: top-dose activation, actives largely listed as activators; Huh7 NPC1 promoter luciferase reporter, 24 h; further: % of control where 0% means no effect; nearly all actives have a fitted effect of over 60% in size
#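 Huh7 reporter cells (NPC1 promoter driving luciferase) are dosed with compound for 24 h at 37 °C, 5% CO2; luciferase detection reagent is then added and luminescence measured after 10 min at ambient temperature.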
# ELG1 repair inh: blocks ELG1-dependent DNA repair in HEK293T cells; HEK293T ELG1-luciferase reporter, luminescence, 16 h; DNA damage induced by 5-fluorouridine; Potency, µM (series often up to 46.1 µM), inactives show top-dose activity change, negative = inhibition, usual class: inhibitors; 330,000 compounds, 2.3% hits; further: on the % scale 0 is the no-effect control and ±100 the full control effect; nearly all actives have a fitted effect of over 55% in size
#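 Quantitative HTS, concentration-response format. 2,000 cells/well co-treated with 5-fluorouridine and compound, 16 hr in 5% CO2 at 37 °C; ONE-Glo luminescence read after 30 min.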
# ELG1 genotoxic: genotoxicity induction in ELG1-luciferase HEK293T cells; Potency, µM (series often up to 46 µM), without a hit: at the highest dose activity change, positive = activation, hits mostly activators; 330,000 compounds, 1.3% hits; HEK293T ELG1-luciferase reporter, luminescence, 16 h; further: % of control where 0% means no effect; nearly all actives have a fitted effect of over 60% in size
#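 Step 1: seed 2,000 HEK293T ELG1-luciferase cells per well. Step 2: add compound or DMSO, incubate 16 hr at 37 °C. Step 3: ONE-Glo, 30 min at room temperature, read luminescence.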
# SMN2 splice enh: increases expression of the SMN2 splice variant. HEK293 SMN2-luciferase splicing reporter, luminescence, 30-36 h. Potency, µM (doses to about 46.1 µM), inactives show top-dose activity change, positive = activation, usual class: activators. 210,000 compounds, 2.8% hits; further: % of control where 0% means no effect; nearly all actives have a fitted effect of over 55% in size
#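 qHTS luciferase splicing reporter: luminescence rises when SMN2 exon 7 is included in transfected HEK293 cells. Compound exposure lasted 30-36 h at 37C, with 4.5 mM final sodium butyrate as control, followed by a ONE-Glo read.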
# Rab9 prom act: activators of Rab9 promoter | 320,000 compounds, 2.8% hits | Potency, µM (top dose mostly 9.22 µM), for inactives: at the highest dose activation, negative = inhibition, actives largely listed as activators | Huh7 Rab9 promoter-luciferase reporter, luminescence, 24 h; further: % of control where 0% means no effect; nearly all actives have a fitted effect of over 60% in size
#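 Huh7 reporter line, Rab9 promoter upstream of luciferase. Compound exposure 24 h at 37 °C in reduced-serum medium with 10% FBS. Read-out: luminescence.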
# * = called active by the depositor; ? = inconclusive; . = no result given. The call rests on the fitted dose curve; in most records, active means well fitted curve in the direction sought with a large enough effect; inconclusive means small, poorly fitted or top-dose-only effect, or another doubt; inactive means no such curve, though single readings can be large; an effect the other way counts as inactive or inconclusive. Potency means the concentration at half of the fitted maximal effect.
SMILES,FLuc counter,NPC1 prom act,ELG1 repair inh,ELG1 genotoxic,SMN2 splice enh,Rab9 prom act
Cc1oc(C(C)(C)C)cc1C(=O)Nc1ccc2c(c1)OCO2,?,22.2%,-0.9%,-2.3%,.,18.5%
O=C(O)c1ccc2c3c(cccc13)C(=O)N(c1ccccc1)C2=O,3.0%,-3.5%,-7.6%,0.3%,-0.1%,-0.6%
O=C(NCc1ccccn1)Nc1ccc(Cl)cc1Cl,?,3.16µM*,?,?,.,?
Cc1cc(C)c(S(=O)(=O)Nc2ccc(-c3cn4ccccc4n3)cc2)c(C)c1,?,-2.1%,?,-4.9%,11.1%,3.1%
COC(=O)c1ccc(CSc2c(C(C)C)cnc3c2c(=O)n(C)c(=O)n3C)cc1,3.7%,.,.,.,.,.
C=C(C)CNC(=O)CCc1nnc(Cc2cccc(C(F)(F)F)c2)o1,21.3µM*,20.4%,?,18.3µM*,11.2µM*,?
O=C(CNC(=O)c1ccccn1)N/N=C/c1ccccc1,?,-2.0%,17.5%,1.4%,7.3%,-1.4%
COc1ccc2c(Sc3ccccc3)c(C(=O)NCCCN3CCCCC3)[nH]c2c1,0.9%,.,.,.,.,.
Cn1c2ccccc2c2cc(/C=N/NC(=O)c3ccc(N)cc3)ccc21,10.7µM*,-1.9%,?,-13.6%,.,11.8%
CCC(=O)Nc1cc(C(=O)OCC(=O)c2ccccc2)ccc1C,12µM*,?,?,?,.,?
COc1ccccc1-c1noc(-c2ccco2)n1,10.7µM*,3.55µM*,?,6.51µM*,12.6µM*,3.16µM*
COCCCNC(=O)c1ccc(Cn2c(=O)c3ccccc3n(CC(=O)Nc3c(C)cccc3C)c2=O)cc1,-2.1%,.,.,.,?,.
O=C1C(Cl)=C(Nc2ccc(O)cc2)C(=O)c2ccccc21,?,-35.9%,?,-9.2%,.,-45.9%
CC(C)Cn1c(/C=C/c2ccc(F)cc2)nc2ccccc21,2.39µM*,.,.,.,17.8µM*,.
CC1CCN(C(=O)c2cc(-c3ccco3)on2)CC1,13.5µM*,1.78µM*,?,16.4µM*,.,2.82µM*
CCCn1c(N)c(C(=O)CSc2nnc(-c3ccco3)n2Cc2ccccc2)c(=O)[nH]c1=O,-0.8%,0.7%,14.6µM*,-7.8%,-15.5%,-2.2%
CCOC(=O)c1[nH]c(C)c(C(=O)OCC(=O)N2CCc3ccccc32)c1C,-0.8%,-3.1%,-1.4%,16.7%,-0.6%,-1.5%
O=C(c1ccccc1Br)N(Cc1ccco1)C1CCS(=O)(=O)C1 (stereo not drawn),1.2%,.,.,.,-9.0%,.
CN(C)/C=C/C(=O)/C=C/c1ccc(Cl)cc1Cl,12µM*,2.24µM*,?,?,20µM*,1µM*
COc1ccccc1CNC(=O)CSc1ccc(-c2sc(-c3ccccc3)nc2C)nn1,-19.3%,.,.,.,.,.
O=C1c2ccccc2C(=O)N1CCCCN(C(=O)c1cc([N+](=O)[O-])cc([N+](=O)[O-])c1)c1ccc(Cl)cc1,1.5%,-2.7%,-24.0%,-5.0%,-20.4%,-2.5%
O=C(c1cccs1)N(Cc1cccnc1)c1nc2ccc(F)cc2s1,-3.2%,.,.,.,.,.
CN(C)c1ccc(CN(C(=O)c2cc3ccccc3oc2=O)C2CCS(=O)(=O)C2)cc1 (stereo not drawn),12µM*,2.82µM*,?,?,.,?
CC1=NN(c2ccccc2)C(=O)C1/C=C1/NC(=S)NC1=O (stereo not drawn),16.9µM*,1.2%,-0.5%,-0.9%,.,9.6%
COc1ccc(C(=O)O)cc1NC(=S)NC(=O)/C=C/c1ccc(C(C)C)cc1,10.7µM*,1.7%,10.5%,0.3%,.,-2.9%
CSc1ccc(/C=N/Nc2cccc(C(=O)O)c2)cc1,0.0757µM*,?,?,0.073µM*,0.251µM*,0.0891µM*
COc1ccc(C(C)=O)cc1CC(=O)Nc1ccccc1-c1ccccc1,-0.1%,-1.6%,11.6µM*,-2.4%,.,-1.8%
Nc1ccc2nc(-c3cccs3)[nH]c2c1,10.7µM*,?,?,?,22.4µM*,2.51µM*
